Results published in PubChem BioAssay (NCI).
This is part of a sample that, as a whole, favours compounds with a hit. Of some 83,000 tested, about 20% had one in any assay.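 Cell lines were cultured in 96-well plates, exposed to a single compound concentration, and assessed for percent growth 48 hours later.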 Unmarked numbers belong to inactive results. Activity calls are given as the source filed them. Rule for the calls: active = growth percent below 10; inactive = the rest.

Each compound was assayed on MDA-MB-468 breast (assay: NCI-60 one-dose screen, 48 h (100 = growth as untreated, 0 = no growth, -100 = all killed)). Settings: 10 µM unless noted.

Question: With `CS(=O)(=O)c1ccc(-c2nc3cc(Cl)ccc3n2CC(=O)N/N=C/c2ccc(Cl)cc2)cc1` as the compound, how does the growth read?
Answer: The growth was 96.6%.

Question: `CCC/C=C(\C)C(C)(C#N)C(=O)OCC` (stereo not given) was tested. Which growth did it give?
Answer: The growth was 102%.

Question: `C=CCSc1nc2ccccc2cc1/C=N/O` was tested. Which growth did it give?
Answer: Its growth is 82%.

Question: For `O=C(CCl)N1c2ccccc2Sc2c1ccc1ccccc21`, which growth is on record?
Answer: Its growth is 26.4%.

Question: `CC(C)(C)c1ccc(C(=O)Nc2sc3c(c2C#N)CCC(=O)C3)cc1` was tested. Which growth did it give?
Answer: The growth was 2.73% (active).

Question: How did the growth turn out when `C=CC(=O)N1CCC(Oc2cc3c(Nc4ccc(Cl)c(Cl)c4F)ncnc3cc2OC)CC1` was run?
Answer: Its growth is -62.5% (active).

Question: Which growth does the source give for `Cc1ccc(CC#N)cc1C` here?
Answer: Its growth is 104%.

Question: For `C[C@]12CC[C@@H]3c4ccc(O)c([N+](=O)[O-])c4CC[C@H]3[C@@H]1CC[C@@H]2NS(=O)(=O)c1cccc(Br)c1`, which growth is on record?
Answer: Its growth is 39.8%.

Question: Which growth does the source give for `COc1cc(/C=C2\COc3ccc(-c4ccccc4)cc3C2=O)cc(OC)c1` here?
Answer: The growth was 69.3%.

Question: How did the growth turn out when `CCN(CC)CCCC(C)N=c1cc(Nc2cc(=NC(C)CCCN(CC)CC)c3cc(OC)ccc3o2)oc2ccc(OC)cc12` (stereo not given) was run?
Answer: Its growth is -76.8% (active).

Question: Which growth does the source give for `Clc1cc(Cl)c(Cl)nn1` here?
Answer: The growth was 102%.

Question: How did the growth turn out when `CC(=O)OC[C@@]12Oc3c(cccc3-c3ccc(O)c4c3O[C@]3(COC(C)=O)C(=C4O)C(=O)C[C@H](C)[C@@H]3OC(C)=O)C(O)=C1C(=O)C[C@H](C)[C@@H]2OC(C)=O` was run?
Answer: Its growth is -30.2% (active).

Question: With `CC1(C)NCCC[C@]2(C)[C@H]3C/C(=N\O)C4[C@@H]5C[C@@](C)(CO)CC[C@]5(C)CC[C@@]4(C)[C@]3(C)CC[C@@H]12` (stereo not given in full) as the compound, how does the growth read?
Answer: The growth was 89.4%.

Question: With `NCCCNc1nc2ccccc2c2c(=O)c3cccc(F)c3sc12` as the compound, how does the growth read?
Answer: Its growth is -11.3% (active).

Question: With `O=C1c2c(c3c4ccccc4n(CCCCCCN4CCOCC4)c3c3[nH]c4ccccc4c23)C(=O)N1O` as the compound, how does the growth read?
Answer: The growth was 103%.

Question: `COc1ccc(-c2cc(-c3ccccc3)nc(N3CCN(CCNc4ccnc5cc(Cl)ccc45)CC3)n2)cc1` was tested. Which growth did it give?
Answer: The growth was -54.7% (active).

Question: How did the growth turn out when `Cc1ccc(C)c2c1sc1nc(N3CCOCC3)c(C#N)c(=O)n12` was run?
Answer: Its growth is 86.9%.

Question: How did the growth turn out when `COc1ccc(CN2C(=O)OC(C)(COC(C)=O)C2=O)cc1` (stereo not given) was run?
Answer: The growth was 92.9%.

Question: With `O=C1Cc2c(sc3c(F)cccc23)C(c2ccccc2[N+](=O)[O-])N1` (stereo not given) as the compound, how does the growth read?
Answer: Its growth is 86.9%.

Question: For `CCc1ccc(C(c2ccc(CC)cc2)C(Cl)(Cl)CCl)cc1`, which growth is on record?
Answer: Its growth is 95.8%.

Question: `CCC1(c2ccccc2)Oc2ccccc2-n2c(C#N)c3ccccc3c2C1=O` (stereo not given) was tested. Which growth did it give?
Answer: The growth was 104%.

Question: With `C=CCn1c(SCC(=O)Nc2ccc(C(=O)/C=C/c3cc(OC)c(OC)c(OC)c3)cc2)nnc1-c1c[nH]c2ccccc12` as the compound, how does the growth read?
Answer: Its growth is 37%.

Question: With `COc1ccc2c(c1)c(-c1nnc(N)nc1-c1c[nH]c3ccc(F)cc13)cn2C` as the compound, how does the growth read?
Answer: The growth was 2.84% (active).

Question: `COc1cccc(/C=C2\Oc3cc(OCCCN4CCCC4)ccc3C2=O)c1` was tested. Which growth did it give?
Answer: Its growth is 69.4%.

Question: For `CN(C)c1ccc(C(=NO)c2ccc(N(C)C)cc2)cc1`, which growth is on record?
Answer: The growth was -0.198% (active).

Question: Which growth does the source give for `OC1CCCN(Cc2ccccc2)C1` (stereo not given) here?
Answer: The growth was 103%.

Question: How did the growth turn out when `NS(=O)(=O)c1ccc(-n2nc(C(=O)N/N=C\c3ccc(F)cc3)cc2-c2ccc(Br)cc2)cc1` was run?
Answer: Its growth is 73.9%.

Question: `C#Cc1cccc(Nc2nc(C)nc3cc(NC(=O)CCl)ccc23)c1` was tested. Which growth did it give?
Answer: The growth was -78.5% (active).

Question: `CCSC1=NC2C(N(CC)C(=O)N2CC)N1/N=C/C=C/c1ccccc1[N+](=O)[O-]` (stereo not given) was tested. Which growth did it give?
Answer: Its growth is -0.585% (active).

Question: `C=CCOc1ccc2c(c1)CC=C1[C@@H]2CC[C@]2(C)C(=O)/C(=N/O)C[C@@H]12` was tested. Which growth did it give?
Answer: The growth was 55.7%.

Question: With `C=CCSC(CC)(CC)C(=O)NC` as the compound, how does the growth read?
Answer: The growth was 99.3%.

Question: `COc1ccc(/C=N\NC(=O)CN2CCN(c3cc4c(cc3F)c(=O)c(C(=O)N/N=C/c3ccc(OC)c(OC)c3)cn4C3CC3)CC2)cc1OC` was tested. Which growth did it give?
Answer: Its growth is -27.6% (active).

Question: For `Cc1c(C(=O)NCCCc2ccccc2)sc2ncc(-c3ccc(Br)cc3)n12`, which growth is on record?
Answer: The growth was 108%.

Question: `C=C1CC[C@@H]2[C@](C)(COC(C)=O)[C@H](OC(C)=O)CC[C@@]2(C)[C@@H]1CC(Nc1ccc(S(=O)(=O)Nc2ncccn2)cc1)C1=CCOC1=O` (stereo not given in full) was tested. Which growth did it give?
Answer: Its growth is -54% (active).

Question: Which growth does the source give for `CC1OC(O[C@@H]2C(O)C(CO)OC(O[C@H]3COC(O[C@H]4CC[C@]5(C)[C@H]6CC[C@]78OC[C@@]9(CC[C@](C)(C=O)C[C@H]97)[C@H](O)C[C@@]8(C)[C@]6(C)CC[C@H]5C4(C)C)[C@@H](OC4OC(CO)[C@@H](O)[C@@H](O)[C@@H]4O)[C@@H]3O)[C@H]2OC2OC[C@@H](O)[C@@H](O)[C@@H]2O)[C@@H](O)[C@@H](O)[C@H]1O` (stereo not given in full) here?
Answer: The growth was 34.5%.
